Screening results (PubChem BioAssay)
The list is not random: actives were taken first. Their share in the collection is about 3.5%.
BH1578 lux ind: inducers of Vibrio cholerae quorum light production without autoinducers. V. cholerae BH1578 lux reporter, luminescence, 6 h. activation, % at 18.7 µM. 350,000 tested, 0.16% active; in the data active means activation mostly above about 9.7%, no sharp cut-off; inconclusive means no clear call, values can overlap the other calls; inactive means mostly below about 3.7%
BoNT F protease: blocks Botulinum neurotoxin F light chain protease; AID 588497; Multiplex microsphere protease cleavage assay, flow cytometry; 360,000 tested, 0.22% active; inhibition, % at 10 µM; in the data active means inhibition above about 35%, passing the limit was not always enough; inconclusive means no clear call, values can overlap the other calls
Anthrax LF prot: anthrax lethal factor protease inhibition | P15917 | inhibition, % at 10 µM | multiplex microsphere protease cleavage assay, LF | AID 588501 | 360,000 tested, 0.12% active
Target sequence (P15917 whole entry, looked up): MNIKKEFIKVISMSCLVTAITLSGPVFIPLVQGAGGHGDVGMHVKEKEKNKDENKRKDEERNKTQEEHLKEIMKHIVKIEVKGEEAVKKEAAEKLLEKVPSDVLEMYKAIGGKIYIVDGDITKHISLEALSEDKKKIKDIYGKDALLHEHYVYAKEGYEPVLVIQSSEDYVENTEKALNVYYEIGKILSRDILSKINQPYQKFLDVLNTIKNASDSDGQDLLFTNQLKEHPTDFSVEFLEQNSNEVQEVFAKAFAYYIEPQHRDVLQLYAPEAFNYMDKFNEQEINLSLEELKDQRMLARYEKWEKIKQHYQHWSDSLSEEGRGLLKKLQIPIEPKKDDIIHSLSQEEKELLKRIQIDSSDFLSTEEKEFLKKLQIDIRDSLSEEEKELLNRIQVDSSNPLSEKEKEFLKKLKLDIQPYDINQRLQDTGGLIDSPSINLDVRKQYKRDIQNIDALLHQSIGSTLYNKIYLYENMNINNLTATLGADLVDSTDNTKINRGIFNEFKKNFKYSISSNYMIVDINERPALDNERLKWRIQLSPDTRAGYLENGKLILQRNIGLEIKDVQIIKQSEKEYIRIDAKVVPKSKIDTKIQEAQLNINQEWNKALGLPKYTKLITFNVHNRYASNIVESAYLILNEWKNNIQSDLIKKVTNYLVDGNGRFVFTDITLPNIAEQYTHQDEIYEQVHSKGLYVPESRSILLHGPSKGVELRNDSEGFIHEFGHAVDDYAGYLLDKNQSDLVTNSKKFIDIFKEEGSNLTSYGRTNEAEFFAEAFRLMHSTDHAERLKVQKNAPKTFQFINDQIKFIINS
BoNT A protease: blocks Botulinum neurotoxin A light chain protease | 360,000 tested, 0.17% active | multiplex microsphere protease substrate cleavage, flow cytometry | inhibition, % at 10 µM
Bead autofluor: flagged as autofluorescent in microsphere protease counterscreen. fluorescence intensity (no concentration beside the values). AID 624483. 360,000 tested, 3.1% active. compound autofluorescence counterscreen, microsphere flow cytometry; hits give high values; in the data active means fluorescence intensity above about 16000; inconclusive means no clear call, values can overlap the other calls
Large screens that a line does not name were inactive. Unless noted, no stated cut-off is given here; in the data, active means inhibition above about 30%; inconclusive means no clear call, values can overlap the other calls; inactive means below that.

O=C(CN1CCCCC1)c1c[nH]c2ccccc12	none
NS(=O)(=O)c1ccc(CCNS(=O)(=O)c2ccc(Cl)nc2)cc1	none
Cc1ncc(CC(=O)n2cc(C(=O)c3cc(F)ccc3O)cn2)s1	BoNT A protease inconclusive, Bead autofluor 24032
O=C(O)Cn1nc2ccccc2n1	BoNT A protease inconclusive, Bead autofluor 22940
CCOC(=O)c1c(NC(=O)CC(C)C)sc(C(C)=O)c1C	none
O=C(Nc1ccccc1)N1CCSc2cc(Cl)ccc21	Bead autofluor 20918
COc1ccccc1-c1cc2c(c3c1ccn3C)C1CCC2O1 (stereo not drawn)	none (no result: BH1578 lux ind)
CCOc1ccc2c(C)c(C)c(=O)oc2c1OCC	Bead autofluor 23673
CCOC(=O)CCc1c(C(=O)OCC)[nH]c(CC)c1C(=O)OCc1ccccc1	none
COc1ccc(C2C(C#N)=C(N)Oc3c2oc(CO)cc3=O)c(OC)c1OC (stereo not drawn)	Bead autofluor inconclusive (no result: BH1578 lux ind)
Cc1ccc(Nc2nc(N)nc(CN3CCN(c4ccccc4)CC3)n2)cc1Cl	BoNT A protease inconclusive, Bead autofluor 21461
O=C1N=C(N2CCCCC2)SC1=C1CCCC1	none
CC1Cc2cc(/C(O)=C3/C(=O)C(=O)N(CCCn4ccnc4)C3c3cccnc3)ccc2O1 (stereo not drawn)	Bead autofluor 17226
CCS(=O)(=O)Nc1c(C)n(C)n(-c2ccccc2)c1=O	none
COc1cc(=O)[nH]c(SCc2c(F)c(F)c(F)c(F)c2F)n1	Bead autofluor 18910
COc1cccc(-c2ccc(=O)n(CC(=O)NCCN3CCOCC3)n2)c1	Bead autofluor 25197
COc1ccc(C2/C=C\CN(C(=O)c3ccc(C)cc3)[C@H](Cc3ccccc3)C(=O)N2Cc2ccc(F)cc2)cc1 (stereo partly drawn)	none
COc1ccc(C2C3=C(N=C4SCC(=O)N42)c2ccccc2CC3)cc1OC (stereo not drawn)	Bead autofluor 24021
Cn1c2ccccc2c2ncn(Cc3ccc(F)cc3)c(=O)c21	BoNT F protease inconclusive, BoNT A protease inconclusive
Cc1ccccc1NC(=S)N(CCCN1CCOCC1)Cc1ccccn1	BoNT F protease 39
CCOC(=O)C1=CC[C@@H](c2cc(OC)c(OC)c(OC)c2)N(S(=O)(=O)c2ccc(C)cc2)[C@H]1C(=O)OCC	none
O=c1cc(-c2cccs2)oc2ccc(Cl)cc12	Bead autofluor 22409
CCOc1cccc(OCCCCN2CCCCC2)c1	none
CCOC(=O)Cn1nc(C)n(-c2ccc(C)cc2)c1=O	Bead autofluor 22478
CC(CCc1ccccc1)C(=O)NO (stereo not drawn)	Bead autofluor 23384
CCOc1ccccc1NC(=O)Nc1cccc(NC(C)=O)c1	Bead autofluor inconclusive
CCCc1ccc(-c2cc(C(=O)NN3CCOCC3)c3ccccc3n2)cc1	Bead autofluor 23255
CCN(CC)c1ccc(/C=N/N2CCN(Cc3cccc4ccccc34)CC2)c(O)c1	Bead autofluor 23476
CCC(=O)c1ccc(OCC(=O)NCc2ccccc2CN2CCCC2)cc1	none
CSc1ccccc1-n1nnnc1SCC(=O)NCc1cccs1	BoNT F protease inconclusive
CCCn1c(NC(=O)c2ccc([N+](=O)[O-])o2)nc2ccccc21	Bead autofluor inconclusive
N#CCCCSc1ncccc1-c1nc2ccccc2[nH]1	Bead autofluor 19935
Cc1nc2oc3c(NCc4ccccc4)ncnc3c2c2c1COC(C)(C)C2	none
CCCn1c(N)c(Sc2ccccc2[N+](=O)[O-])c(=O)n(CCC)c1=O	none
O=C(O)CCc1ccc(-c2cccs2)n1NC(=O)c1ccccc1Br	Bead autofluor 23254
CN(C)c1nc(NS(=O)(=O)c2ccc(Cl)cc2)nc(N(C)C)n1	Bead autofluor 16435
NC(N)=NN=C1c2ccccc2-c2ccccc21	BoNT F protease 82, Anthrax LF prot 49
C=CCn1c(-c2cccc3ccccc23)n[nH]c1=S	Bead autofluor 21011
C=CCn1c(Cc2cccs2)nnc1SCC(=O)Nc1cccc(OC)c1	Bead autofluor 16319
COc1ccc2nc(NC(=O)CSc3nnc4n3C(C)(C)Cc3ccccc3-4)sc2c1	Bead autofluor 16715
O=C(/C=C/c1ccccc1)Nc1ccc(C(=O)N2CCCCC2)cc1	none
CCS(=O)(=O)Nc1cccc(C2=NN(S(=O)(=O)c3ccccc3)C(c3cccs3)C2)c1 (stereo not drawn)	Bead autofluor 22079
Cc1cc(Nc2ccccc2Cl)nc(-c2ccccc2O)n1	BoNT F protease 35.9
CCOC(=O)Cc1c[nH]c2ccccc12	none
CCOC(=O)c1ccc(NC(=O)Nc2ccc(S(N)(=O)=O)cc2)cc1	Bead autofluor 24361
CCOC(=O)c1cccnc1SCC(=O)N(C)c1ccccc1	Bead autofluor 22147
Cc1ccnc(NC(=O)CCc2c(C)nc3ncnn3c2C)c1	Bead autofluor 20457
